High-throughput results (PubChem)
Shiga toxin inh: blocks Shiga toxin action in Vero cells; inhibition, % at 38.7 µM; Vero cells, Shiga toxin protein synthesis inhibition reporter; AID 2315; 9.2% of 290,000 active; in the data active = inhibition mostly above about 28%, no sharp cut-off; inactive = mostly below about 43%; note: 0% is about no effect
Cycloheximide cs: affects cycloheximide protein synthesis inhibition readout, counter-screen; cell reporter, cycloheximide protein synthesis inhibition counterscreen; max response, %; 12% of 300,000 active; AID 2314; in the data active = max response mostly above about 13%, no sharp cut-off; inactive = mostly below about 14%; note: read at 38.3 µM for the half of the compounds with a filed dose; 0% is about no effect
MARV entry inh: blocks Marburg virus binding to or entry into cells; Potency, µM (titrated, usually from 37.8 µM), without a hit: top-dose activity change, negative = inhibition, most hits filed as inhibitors; Marburg virus pseudotyped entry inhibition, cell reporter; AID 540276; 1.8% of 300,000 active; calls by dose curve; tested in HEK293 cells; note: potency is the fitted concentration of half-maximal effect; % is set by controls: 0 for no effect and ±100 for the full control effect
LASV entry inh: Lassa virus entry inhibition. Potency, µM (highest dose often 37.9 µM), inactives show top-dose activity change, negative = inhibition, most hits filed as inhibitors. AID 540256. 1.2% of 300,000 active. Lassa virus pseudotype entry inhibition, cell reporter; calls by dose curve; tested in HEK293 cells; note: potency is the fitted concentration of half-maximal effect; % is set by controls: 0 for no effect and ±100 for the full control effect; nearly all actives have a fitted effect of over 50% in size
Active calls of the source: *; ? = inconclusive; · = no result given; [ ] = remark or other dose. Hits are enriched below; roughly 12% of the tested compounds scored in any of these assays.

SMILES	Shiga toxin inh	Cycloheximide cs	MARV entry inh	LASV entry inh
Cn1c(-c2ccc(F)cc2)cnc1NCc1ccccc1	54.7	19.7*	23.1µM*	9.2%
O=C(NC(=S)N1CCCc2ccccc21)c1ccco1	81.9*	32.9*	6.6%[46.1 µM]	2.5%
Cn1ccs/c1=N\C(=O)Nc1cccc(Cl)c1	71.4*	41.8*	15.2%	?
COC(=O)N[C@@H](C=Cc1ccccc1)C(C(=O)OC)=C(C)NCc1ccccc1	·	·	-22.2%[14.2 µM]	·
COC(=O)Nc1nc2ccc(Oc3ccc(NC(=O)Nc4cccc(Br)c4)cc3)cc2[nH]1	·	·	·	17.7µM*
CN1CCN(/N=C/c2nc(-c3ccccc3Cl)n3ccccc23)CC1	-11.8	-1.6	-9.5%	-1.7%
CN(CC(=O)Nc1ccc(N2CCOCC2)cc1)C(=O)CSc1ccc(Br)cc1	-10.3	-1.5	20.7%	-16.1%
O=C(N/N=C/C1C(c2ccccc2)C1(Cl)Cl)c1cccc(Br)c1 (centres undefined)	68.3	23.4*	16.1%	2.6%
O=C(N/N=C/C=C/c1ccccc1)NC1CCCCC1	43.4	16.3*	·	·
CC(C)CC(c1nnnn1Cc1ccco1)N1CCN(c2cccc(Cl)c2)CC1 (centres undefined)	-7.5	7.5	8.91µM*	?
COC(=O)C1=C2CCO[C@H]2[C@@H]2[C@@H](C)[C@H](OC)c3ccccc3[C@@H]12	·	·	?	-6.2%[14.3 µM]
CCN(CC)CC(=O)Nc1ccc(Oc2ccc(NC(=O)CN(CC)CC)cc2)cc1	2.1	7.1	3.98µM*	-27.2%
O=C(Nc1cccc(F)c1)c1ccc2c(c1)N(Cc1ccccc1)C(=O)c1ccccc1S2(=O)=O	·	·	?	-19.6%[46.1 µM]
CCCNS(=O)(=O)c1ccc(OCC(=O)N2CCN(c3ccccc3)CC2)cc1	-7.2	2.6	-10.8%[46.1 µM]	0.4%
Cn1c(=O)c2c(nc(N/N=C/c3cccs3)n2C)n(C)c1=O	17.0	12.3	?	4.6%[46.1 µM]
CN(C)CCCNC(=O)C(=O)NCC(c1ccc2c(c1)OCO2)N1CCOCC1 (centres undefined)	·	·	·	0.1%[46.1 µM]
Cc1c(Cl)cccc1-c1ccc(C(=O)Nc2ccc(F)cc2)o1	·	·	·	4.0%[46.1 µM]
O=C(Nc1ccc(CN2CCOCC2)cc1)c1cccc(-c2cc3ccccc3oc2=O)c1	32.0	8.8	?	?
CCNc1nc(NCC)nc(N/N=C/c2cc(OC)c(OC)c(OC)c2)n1	-5.3	0.6	·	·
O=C(Nc1cccc(-c2cn3cccnc3n2)c1)c1cc(Br)ccc1Cl	·	·	·	-2.4%[46.1 µM]
Cc1ccc(C)c(-n2nnc(-c3nc(-c4ccc(Cl)cc4)no3)c2N)c1	·	·	·	16.2%[46.1 µM]
CC(C)(C)NC(=O)C(=O)N/N=C/c1ccc(Br)cc1	13.1	14.6	4.6%	-0.5%
O=C(NCc1cccs1)Nc1ccc(Cl)cc1	60.8*	45.4*	-2.9%	?
